Source: PubChem BioAssay (NCI)
Compounds without any hit were thinned out: in the full panel of roughly 83,000, 20% have a hit.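 Activity criterion: percent growth below 10, measured after cells in 96-well plates were exposed to a single compound concentration for 48 hours.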 Unmarked numbers belong to inactive results. Activity calls are given as the source filed them.

Tests used:
Assay in all cases: NCI-60 one-dose screen, 48 h (100 = growth as untreated, 0 = no growth, -100 = all killed)
[1] = test system: SK-MEL-2 melanoma; conditions: 10 µM unless noted
[2] = test system: EKVX NSCLC; conditions: 10 µM unless noted
[3] = test system: SN12C renal; conditions: 10 µM unless noted
[4] = test system: UO-31 renal; conditions: 10 µM unless noted
[5] = test system: TK-10 renal; conditions: 10 µM unless noted
[6] = test system: ACHN renal; conditions: 10 µM unless noted
[7] = test system: CAKI-1 renal; conditions: 10 µM unless noted
[8] = test system: A498 renal; conditions: 10 µM unless noted
[9] = test system: CCRF-CEM leukemia; conditions: 10 µM unless noted
[10] = test system: MOLT-4 leukemia; conditions: 10 µM unless noted
[11] = test system: SR leukemia; conditions: 10 µM unless noted
[12] = test system: RPMI-8226 leukemia; conditions: 10 µM unless noted
[13] = test system: OVCAR-8 ovarian; conditions: 10 µM unless noted
[14] = test system: OVCAR-5 ovarian; conditions: 10 µM unless noted
[15] = test system: OVCAR-4 ovarian; conditions: 10 µM
[16] = test system: SK-OV-3 ovarian; conditions: 10 µM unless noted
[17] = test system: IGROV1 ovarian; conditions: 10 µM unless noted
[18] = test system: OVCAR-3 ovarian; conditions: 10 µM unless noted
[19] = test system: HS 578T breast; conditions: 10 µM unless noted
[20] = test system: NCI/ADR-RES ovarian; conditions: 10 µM unless noted

Row | SMILES | growth [1] | growth [2] | growth [3] [%] | growth [4] | growth [5] | growth [6] | growth [7] | growth [8] | growth [9] | growth [10] | growth [11] | growth [12] | growth [13] | growth [14] | growth [15] | growth [16] | growth [17] | growth [18] | growth [19] [%] | growth [20]
1 | C=CC1=C(C)C2=NC1=CC1=NC(=CC3=C(C)C4=C(O)C(C(=O)O)C(=C5NC(=C2)C(C)C5CCC(=O)O)C4=N3)C(CC)=C1C (centres undefined) | 129% | 103% | 101 | 73.6% | 106% | 98.7% | 101% | 106% | 96.3% | 96.9% | 95.5% | 102% | 107% | 114% | 103% | 119% | 106% | 107% | 105 | 114%
2 | COc1cccc(-c2[nH]c(=S)ncc2C(=O)c2ccccc2)c1 | 99.9% | 86.9% | 94.4 | 75.9% | 100% | 91.1% | 58.9% | 75% | 93.7% | 76.8% | 28.3% | 113% | 97.4% | 93.8% | 94.9% | 107% | 77.2% | 83.2% | – | 91.8%
3 | CCOC(=O)c1ccc2nc(-c3c(C)nn(-c4ccccc4)c3N3CCOCC3)[nH]c2c1 | 110% | 87.5% | 90.9 | 69.1% | 147% | 86.2% | 78.6% | 70.4% | 88.8% | 84.4% | 74% | 84.4% | 93.4% | 103% | 87.1% | 95.3% | 81.4% | 93.5% | – | 95.9%
4 | CCN(CC)CCCOc1ccc2c(c1)O/C(=C\c1cccc(OC)c1)C2=O | 118% | 97.4% | 87.1 | 73.8% | 98.7% | 99.8% | 87.4% | 72.6% | 102% | 97.7% | 63.3% | 96.2% | 90.8% | 95.7% | 94.2% | 115% | 97.7% | 91.2% | – | 94.8%
5 | CC[C@]1(O)CC2CN(CCc3c([nH]c4ccccc34)[C@@](C(=O)OC)(c3cc4c(cc3OC)N(C=O)[C@H]3[C@@](O)(C(=O)OC)[C@H](OC(C)=O)[C@]5(CC)C=CCN6CC[C@]43[C@@H]65)C2)C1 (some centres undefined) | 18.8% | 47.4% | 26.6 | 56.3% | 74.2% | 34.4% | 48.9% | -17.9% (active) | 2.51% (active) | 21.6% | 13% | 18.7% | 13.2% | 32.2% | 43% | 4.03% (active) | 39.4% | -49.2% (active) | – | 11.3%
6 | COc1ccc(C(=O)CSc2nnc(-c3cc(-c4ccccc4)nc4ccccc34)o2)cc1 | 129% | 109% | 97.3 | 96% | 116% | 108% | 95.7% | 100% | 112% | 120% | 96.3% | 121% | 103% | 105% | 107% | 119% | 102% | 109% | – | 103%
7 | COc1ccc(C(C(=O)O)c2ccc(OC)cc2)cc1 | 111% | 106% | 121 | 108% | 114% | 109% | 112% | 86.7% | 100% | 104% | 106% | 111% | 113% | 108% | 103% | 116% | 118% | 101% | – | 117%
8 | CC(=O)Nc1ccc(C=Nc2ccc3ccccc3c2)cc1 | 121% | 116% | 99 | 98.5% | 106% | 118% | 47.4% | 108% | 93% | 100% | 104% | 101% | 108% | 117% | 108% | 109% | 105% | 122% | – | 115%
9 | CCCCN(CCCC)CC(O)c1ccc(OCc2ccccc2)c2ccccc12 (centres undefined) | 99.4% | 75.5% | 94.6 | 28.9% | 78.2% | 71.7% | 26.3% | 97.2% | 72.7% | 15.8% | 9.33% (active) | 77.3% | 89.6% | 98.4% | 93.3% | 92.4% | 61.8% | 69.2% | – | 77.7%
10 | COc1ccc(/C=C(/C2=NCCN2)n2ccc3ccccc32)cc1 | 99.5% | 88.5% | 88.9 | 52.9% | 85.8% | 82.9% | 69.7% | 89% | 86.2% | 93.2% | 79.5% | 93.1% | 97.1% | 90% | 94.8% | 97.1% | 82.8% | 97.9% | 84.4 | 93%
11 | COc1cc2c(cc1OCCCN1CCN(CCCOc3cc4c(cc3OC)C(=O)N3C[C@H](F)C[C@H]3C=N4)CC1)N=C[C@@H]1C[C@@H](F)CN1C2=O | -20.5% (active) | -34.3% (active) | 25.7 | 11.8% | -52.5% (active) | 7.96% (active) | 16.9% | -55% (active) | -28.1% (active) | -16.7% (active) | -23.4% (active) | -3.68% (active) | 24.4% | 9.91% (active) | 1.26% (active) | 36.1% | 12.4% | 5.75% (active) | – | 63.6%
12 | Oc1c(CNCCNCc2cc(Cl)cc(Cc3ccccc3)c2O)cc(Cl)cc1Cc1ccccc1 | 27.1% | 24% | 19.1 | -20% (active) | 36.8% | 10.3% | 6.39% (active) | 36.2% | 8.47% (active) | 18.2% | 5.69% (active) | 20.8% | 14.3% | 52.9% | 27.1% | 15.4% | 12.8% | 29.5% | 40.7 | 8.69% (active)
13 | Cc1ccc(Oc2c(/C=N/NC(=O)Cn3c(=O)sc4ccccc43)c(C)nn2-c2ccccc2)cc1 | 75.5% | 38% | 29.5 | 25.8% | 62.4% | 43.2% | 28.8% | 78.2% | 40.8% | 8.72% (active) | 41.8% | 32.8% | 54.8% | 74.1% | 46.2% | 66.6% | 44.4% | 54.2% | 63.2 | 50.2%
14 | CCN(CC)c1ccc(/C=C/c2ccc3cc(C)ccc3[n+]2CC)cc1 | -32.3% (active) | 11.8% | 14.2 | 5.46% (active) | -4.22% (active) | 0.905% (active) | 15.7% | 5.43% (active) | 6.14% (active) | -15.3% (active) | -17.6% (active) | -8.91% (active) | 2.3% (active) | 26.8% | 21.2% | -11.6% (active) | 26.5% | 14.9% | 46.5 | 45.7%
15 | CCN(CC)CCCC(C)Nc1ccnc2cc(Cl)c(SCc3ccccc3)cc12 (centres undefined) | -71.1% (active) | 3.57% (active) | 20.4 | -84.1% (active) | -30.8% (active) | -89.2% (active) | -62.2% (active) | -90.1% (active) | -25.9% (active) | -29.3% (active) | -42.6% (active) | -36.6% (active) | -9.3% (active) | -13.7% (active) | 7.81% (active) | -43.1% (active) | -26.7% (active) | -28.5% (active) | – | -18.3% (active)
16 | COc1ccc2nc3c(cc2c1)C(=O)CC(c1ccccc1)C3 (centres undefined) | 70% | 44.5% | 40.7 | 34.5% | 64% | 43.9% | 31.3% | -13.5% (active) | 10.7% | 17.8% | 17.7% | 55.4% | 39% | 61.2% | 92.7% | 52.2% | 35.8% | -7.18% (active) | – | 13.2%
